A number with no mark means an inactive call. How the calls were made is not given here.
Target: Nuclear receptor subfamily 1 group I member 2 (Rattus norvegicus) (UniProt Q9R1A7)
Test: qHTS assay for small molecule activators of the rat pregnane X receptor (rPXR) signaling pathway (AID 651751)
Conditions: rPXR reporter cells, luciferase (One-Glo), 24 h
Further: 0% is about no effect.

Nuclear receptor subfamily 1 group I member 2 (Rattus norvegicus), sequence (Q9R1A7 whole entry, looked up): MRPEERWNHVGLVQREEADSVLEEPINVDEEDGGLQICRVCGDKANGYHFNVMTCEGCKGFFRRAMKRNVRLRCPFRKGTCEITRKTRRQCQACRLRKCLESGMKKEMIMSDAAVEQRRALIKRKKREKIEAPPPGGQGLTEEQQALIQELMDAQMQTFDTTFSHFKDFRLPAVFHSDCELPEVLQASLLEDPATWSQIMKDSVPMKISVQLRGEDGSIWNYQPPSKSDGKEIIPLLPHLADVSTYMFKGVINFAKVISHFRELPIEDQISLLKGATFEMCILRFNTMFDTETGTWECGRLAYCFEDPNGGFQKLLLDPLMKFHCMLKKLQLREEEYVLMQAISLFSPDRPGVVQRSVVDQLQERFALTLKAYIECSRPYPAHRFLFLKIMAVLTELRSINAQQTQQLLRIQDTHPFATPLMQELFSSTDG

Row | Structure (SMILES) | max response
1 | O=C1c2cccc(O)c2C(=O)c2c(O)cc(CO)cc21 | -0.0257%
2 | Cc1cc(O)c2c(c1)C(=O)c1cccc(O)c1C2=O | -1.64%
3 | OC[C@@H](O)[C@@H](O)[C@H](O)[C@@H](O)CO | 14.3%

System: not listed separately
Test: qHTS assay for small molecule activators of the human pregnane X receptor (PXR) signaling pathway (AID 720659)
Conditions: DPX-2 HepG2 CYP3A4-luciferase, 24 h; series mostly up to 92.3 µM; activation: at the top concentration

Row | Structure (SMILES) | activation
4 | CC(C=CC1=C(C)CCCC1(C)C)=CC=CC(C)=CC(=O)Nc1ccc(O)cc1 | -21.2%
5 | O=C1c2cccc(O)c2C(=O)c2c(O)cc(CO)cc21 | 23.9%
6 | Cc1cc(O)c2c(c1)C(=O)c1cccc(O)c1C2=O | -12.8%
7 | OC[C@@H](O)[C@@H](O)[C@H](O)[C@@H](O)CO | -5.66%

Source: PubChem BioAssay (NCATS)
